Read-out in experiment [1]: Cytochrome P450 3A4 (Homo sapiens) (UniProt P08684)
In words: CLD_CYP3A4_48hr: CellzDirect (CLD) Gene Expression Assay for xenobiotic metabolism (CYP3A4) at 48 hours (AID 2283698). The procedure, abridged: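 CYP3A4 induction read by qNPA chemiluminescence after 48 h, with fresh dosing solutions on consecutive days, in cultured human hepatocytes (two donors). Vehicle 0.2% DMSO as baseline; microscopy-based cytotoxicity annotated yes/no alongside data.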

Read-out in experiment [2]: Cytochrome P450 2B6 (Homo sapiens) (UniProt P20813)
In words: CLD_CYP2B6_48hr: CellzDirect (CLD) Gene Expression Assay for xenobiotic metabolism (CYP2B6) at 48 hours (AID 2283699).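 Also: actives raise transcript level above DMSO so potency reflects induction.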 Put shortly:
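CYP2B6 transcript induction, read by quantitative nuclease protection (S1 digestion, chemiluminescent detection) 48 h after dosing, is fitted upward against 0.2% DMSO. Cultured human liver primary cells, two donor preparations, received fresh chemical daily over multiple concentrations.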

Read-out in experiment [3]: xenobiotic metabolism (CYP1A2), CYP1A2 (gene 1544)
Put plainly: CLD_CYP1A2_48hr: CellzDirect (CLD) Gene Expression Assay for xenobiotic metabolism (CYP1A2) at 48 hours (AID 2283703). Put shortly: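 Cytotoxicity was flagged yes/no from morphology, while CYP1A2 transcript induction was detected by qNPA chemiluminescence after a 48-hour exposure. Human primary hepatocyte cultures from separate donors received fresh dosing solutions daily over two days, with 0.2% DMSO as vehicle and baseline.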

Read-out in experiment [4]: xenobiotic metabolism (CYP1A1), CYP1A1 (gene 1543)
Put plainly: CLD_CYP1A1_48hr: CellzDirect (CLD) Gene Expression Assay for xenobiotic metabolism (CYP1A1) at 48 hours (AID 2283705). Put shortly: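 CYP1A1 transcript measured by quantitative nuclease protection (chemiluminescent) 48 h after two daily treatments of human hepatocyte cultures, versus 0.2% DMSO. Morphology-based cytotoxicity flags accompany data; two donor preparations used.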

Experiment [5] in a line: CEETOX_H295R_MTT_cell_viability: Viability Assessment in the CeeTox HT-H295R MTT Assay (AID 2283718; active = hit-call score of the fitted dose curve at least 0.9, where 1 is the maximum; inactive = score below 0.9;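 as to AC50: curve fitted both ways so AC50 may mark viability loss or gain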). The procedure, abridged:
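Human H295R adrenal cells, prestimulated 48 h with 10 uM forskolin, were exposed 48 h to chemicals in 0.1% DMSO. Viability was measured in the same wells by MTT (0.5 mg/ml, 4 h, 37 C), absorbance 570/650 nm, as percent of controls.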

Experiment [6] is described as follows: Tanguay_ZF_120hpf_ActivityScore_legacy: (Legacy) Oregon State University Tanguay Lab 120 Hour Post-fertilization zebrafish Assay Score for Activity (AID 2283742).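 As to AC50: dechorionated Tropical 5D wild-type zebrafish embryos held singly per well.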 Put shortly:
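Dechorionated 5D embryos, one per well, static exposure 6–120 hpf, 28C, sealed and dark; final DMSO 0.64% (vol/vol). Brightfield binary scoring of mortality plus 18 endpoints; gain-of-signal fit versus DMSO baseline.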

Read-out in experiment [7]: Cytochrome P450 2C19 (Homo sapiens) (UniProt P33261)
Put plainly: CLD_CYP2C19_48hr: CellzDirect (CLD) Gene Expression Assay for xenobiotic metabolism (CYP2C19) at 48 hours (AID 2283700).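 Also: fitted upward so actives raise CYP2C19 mRNA above the 0.2% DMSO vehicle.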 The procedure, abridged: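 CYP2C19 mRNA induction read by chemiluminescent quantitative nuclease protection assay after 48 h, with fresh compound added daily for two days to cultured human liver hepatocytes. Activity fitted upward against 0.2% DMSO vehicle.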

Read-out in experiment [8]: glucuronosyltransferase (UGT1A1), UGT1A1 (gene 54658)
In words: CLD_UGT1A1_48hr: CellzDirect (CLD) Gene Expression Assay for glucuronosyltransferase (UGT1A1) at 48 hours (AID 2283709).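 Also: actives increase expression relative to DMSO so potency refers to induction.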 Put shortly: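 Quantitative nuclease protection assay (chemiluminescent) for UGT1A1 mRNA at 48 h in human hepatocyte cultures from two donors, redosed daily with fresh solutions. Induction fitted relative to 0.2% DMSO; phase-contrast morphology annotated cytotoxicity.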

Read-out in experiment [9]: HMG-CoA synthase (HMGCS2), HMGCS2 (gene 3158)
In words: CLD_HMGCS2_48hr: CellzDirect (CLD) Gene Expression Assay for HMG-CoA synthase (HMGCS2) at 48 hours (AID 2283711). The procedure, abridged: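 mRNA induction read by qNPA chemiluminescence, 48 h after dosing. Cultured primary human liver cells (two donor preparations) received fresh compound daily over two days against 0.2% DMSO vehicle; morphology-based cytotoxicity noted alongside.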

Experiment [10] can be described thus: STM_H9_CystineISnorm_perc: Stemina devTOX quickPredict H9 human embryonic stem cell (hESC)-based Assay for Cystine (CYSS) Metabolite Biomarker, Normalized (AID 2283713; active = hit-call score of the fitted dose curve at least 0.9, where 1 is the maximum; inactive = score below 0.9). The procedure, abridged:
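Cells are held undifferentiated and treated for 72h, receiving fresh medium with compound every 24h. Cystine secreted during the final day is quantified by UPLC-HRMS against a labeled spike-in, then expressed relative to the DMSO vehicle median.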

Experiment [11] can be described thus: STM_H9_OrnCyssISnorm_ratio: Stemina devTOX quickPredict H9 human embryonic stem cell (hESC)-based Assay for Ornithine (ORN):Cystine (CYSS) Ratio (AID 2283714). The procedure, abridged:
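UPLC-HRMS of spent media: ORN/CYSS ratio of internal-standard-normalized percentages, DMSO (0.1%) baseline. Pluripotent H9 hESCs, 72h exposure, daily re-dosing with fresh media; last 24h media collected.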

A short description of experiment [12]: ArunA_CellTiter_hNP: Viability Assessment in the ArunA Biomedical's Oris Neural Crest (hNC) Cell Migration Assay (AID 2283753). Put shortly:
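Viability read with CellTiter 96 Aqueous One after 72 h chemical exposure of human hNP1 neuroprogenitors, which were plated on Matrigel in LIF/bFGF medium 16 h beforehand. Endpoint fitted in positive direction relative to DMSO.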

Experiment [13] in a line: ArunA_Migration_hNC: ArunA Biomedical's Oris Neural Crest (hNC) Cell Migration Assay (AID 2283755). Put shortly: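 Calcein-AM fluorescence (ex494 nm/em 517 nm) in the stopper-defined detection zone quantifies migration of hNC cells after 72 h chemical exposure; 60,000 cells/well plated on Matrigel with LIF and bFGF, 16 h pre-incubation. DMSO baseline.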
Experiment [14] is described as follows: ArunA_NOG_NucleusCount: ArunA Biomedical's Neurite Outgrowth (NOG) Assay for Nucleus Count (AID 2283756). The procedure, abridged:
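Viable neuron count, from Hoechst nuclei passing size and intensity gates, imaged at 20x on differentiated H9-derived human neurons. Exposure lasted 48 h from seeding; activity was scored relative to DMSO.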

The structures appear in SMILES notation. Several values for one entry are separate records, joined by “and”; a condition that tells them apart may be missing. Identical values can stand only once. Inconclusive results are not listed. Activity calls are given as the source filed them. The calls were made as follows, unless noted: active = hit-call score of the fitted dose curve at least 0.9, where 1 is the maximum; inconclusive = response in the unintended direction; inactive = score below 0.9.

Results on 16 molecules are retold here after PubChem BioAssay (EPA / NIEHS).

Sequence of Cytochrome P450 2C19 (Homo sapiens) (P33261 whole entry, looked up): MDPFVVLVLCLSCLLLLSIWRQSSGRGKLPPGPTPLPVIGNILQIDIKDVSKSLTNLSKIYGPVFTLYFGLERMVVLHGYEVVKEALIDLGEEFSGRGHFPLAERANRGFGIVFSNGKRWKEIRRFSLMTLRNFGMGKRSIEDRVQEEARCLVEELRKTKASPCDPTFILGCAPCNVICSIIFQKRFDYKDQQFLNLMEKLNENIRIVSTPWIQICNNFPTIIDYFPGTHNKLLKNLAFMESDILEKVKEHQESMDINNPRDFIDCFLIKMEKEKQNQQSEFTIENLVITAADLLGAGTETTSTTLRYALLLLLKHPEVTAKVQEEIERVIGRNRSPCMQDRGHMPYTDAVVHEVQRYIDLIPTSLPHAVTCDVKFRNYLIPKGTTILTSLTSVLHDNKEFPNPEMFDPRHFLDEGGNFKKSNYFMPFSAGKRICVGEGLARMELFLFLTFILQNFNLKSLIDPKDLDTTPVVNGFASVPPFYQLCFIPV
Sequence of Cytochrome P450 3A4 (Homo sapiens) (P08684 whole entry, looked up): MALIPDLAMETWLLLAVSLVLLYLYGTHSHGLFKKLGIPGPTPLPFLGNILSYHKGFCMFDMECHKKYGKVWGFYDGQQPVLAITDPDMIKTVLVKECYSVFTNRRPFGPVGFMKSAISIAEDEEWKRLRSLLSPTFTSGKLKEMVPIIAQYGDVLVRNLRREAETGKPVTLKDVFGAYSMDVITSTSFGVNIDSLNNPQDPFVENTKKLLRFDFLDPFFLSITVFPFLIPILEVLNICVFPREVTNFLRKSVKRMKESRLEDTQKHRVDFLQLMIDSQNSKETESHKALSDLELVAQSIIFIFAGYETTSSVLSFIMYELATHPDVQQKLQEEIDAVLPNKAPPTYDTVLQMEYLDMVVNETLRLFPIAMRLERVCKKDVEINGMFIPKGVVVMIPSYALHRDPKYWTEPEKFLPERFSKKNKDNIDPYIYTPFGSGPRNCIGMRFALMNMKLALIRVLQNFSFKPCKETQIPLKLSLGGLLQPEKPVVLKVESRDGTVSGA

With `O=[N+]([O-])c1c(Cl)c(Cl)c(Cl)c(Cl)c1Cl`, the half-maximal activity concentration (AC50) in experiment [1] is 3.39 µM (active); in experiment [2], 1.9 µM (active); in experiment [3] it was 3.86 µM (active); in [4], 3.97 µM (active). Also, the outcome in experiment [5] and in experiment [6] was inactive.

For `C[C@H]1[C@H](c2ccc(Cl)cc2)SC(=O)N1C(=O)NC1CCCCC1`, the AC50 in [1] was 1.97 µM (active); in experiment [2] it was 1.9 µM (active); in experiment [3], 5.38 µM (active); in experiment [4] it was 34 µM (active); in experiment [5] it was 0.000405 µM (active). The call in [7] and in experiment [6] was inactive.

For the molecule `OCCOc1ccccc1`, the result in experiment [2], in experiment [7], in experiment [3] and in experiment [6] was inactive.

For `O=C(O)COc1ccc(Cl)cc1Cl`, the outcome in experiment [1], in experiment [7], in experiment [3], in experiment [4], in [8] and in [9] was inactive. For the same molecule, the call in experiment [5] and in experiment [6] was inactive.

Take `CC1(c2ccc(Oc3ccccc3)cc2)OC(=O)N(Nc2ccccc2)C1=O` (stereo not given): the result in [1], in [9] and in [6] was inactive. For the same molecule, the AC50 in experiment [3] was 0.661 µM (active); in [4] it was 3.38 µM (active); in experiment [10], 2.42 µM (active); in experiment [11], 3.15 µM (active).

As to `Cc1[nH]c(=O)n(C(C)(C)C)c(=O)c1Cl`, the molecule was classed as inactive in experiment [1], in [7], in [3], in experiment [10] and in experiment [6]. For the same molecule, the AC50 in experiment [2] is 4.85 µM (active).

As for `CC(C)(C)C(O)C(Oc1ccc(Cl)cc1)n1cncn1` (stereo not given), the AC50 was 3.18 µM (active) in [2]; 5.29 µM (active) in experiment [3]; 5.32 µM (active) in experiment [4]; 2.43 µM (active) in experiment [8]; 20.4 µM (active) in experiment [10]; 28.3 µM (active) in experiment [11]. The AC50 in experiment [6] was 26.3 µM (active) and 43 µM (active) and 47 µM (active). Moreover, the call in experiment [7], in experiment [9] and in experiment [5] was inactive.

For `[2H]C1([2H])[n+]2ccccc2-c2cccc[n+]2C1([2H])[2H]`, the result in [3] was inactive. The half-maximal activity concentration (AC50) in experiment [4] was 20 µM (active).

In the case of `CCC(C)(C)C(=O)OC1=C(c2ccc(Cl)cc2Cl)C(=O)OC12CCCCC2`, the AC50 was 34.8 µM (active) in experiment [1] and 20 µM (active) in experiment [3]. Further, the result in experiment [2], in experiment [4], in [5] and in experiment [6] was inactive.

Consider `CNC(=O)Oc1ccccc1OC(C)C`, for which the concentration at half-maximal activity (AC50) is 3.99 µM (active) in experiment [1] and 1.51 µM (active) in experiment [2]. Further, the molecule was classed as inactive in experiment [7], in experiment [3], in [4], in experiment [5] and in experiment [6].

As for `COC(=O)c1ccccc1S(=O)(=O)NC(=O)Nc1nc(C)nc(OC)n1`, the call in experiment [1], in [7] and in experiment [3] was inactive.

On to `N#CN`, for which the result in experiment [7], in [4] and in experiment [6] was inactive.

In the case of `CNC(=O)Oc1cccc(N=CN(C)C)c1`, the outcome in experiment [3], in [4], in [5] and in experiment [6] was inactive.

On to `CN1CSC(=S)N(C)C1`, for which the outcome in experiment [3] and in experiment [4] was inactive. Moreover, in [6], the half-maximal activity concentration (AC50) was 29.6 nM (active).

With `CCC(C)Nc1c([N+](=O)[O-])cc(C(C)(C)C)cc1[N+](=O)[O-]` (stereo not given), the half-maximal activity concentration (AC50) was 2.7 µM (active) in experiment [1]; 2.44 µM (active) in experiment [2]; 5.38 µM (active) in experiment [3]; 3.77 µM (active) in experiment [4]; 46.9 µM (active) in experiment [5]. Also, the molecule was classed as inactive in experiment [7], in [10], in [6], in experiment [12], in [13] and in experiment [14].

For `ClC1C(Cl)C(Cl)C(Cl)C(Cl)C1Cl` (stereo not given), the AC50 in [2] was 0.0441 µM (active). The call in [5] and in [6] was inactive.

For orientation: AC50 means the midpoint of the concentration-response curve, whichever way the signal moves.
